rTrxR1 inhibitor – blocks rat thioredoxin reductase 1. O89049. recombinant rTrxR1, NADPH fluorescence consumption, selenite substrate. Potency, µM (highest dose often 114 µM), without a hit: at the top dose activity change, negative = inhibition, hits mostly inhibitors. 390,000 compounds, 1% hits; also: % is scaled to controls: 0 for no effect and ±100 for the full control effect; nearly all actives have a fitted effect of over 65% in size
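Rat TrxR1 (90 nM in the dispensed reagent) was pre-reduced with 400 uM NADPH for 5 min at room temperature, then incubated with compound for 15 min. After 400 uM selenite was added, NADPH fluorescence (Ex 340/Em 450 nm) was followed for 8 min.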
mIDH1 inhibitor – inhibitors of human mutant IDH1 R132H; O75874; IDH1-R132H enzyme, NADPH consumption, diaphorase/resazurin fluorescence; Potency, µM (series often up to 76.6 µM), for inactives: at the highest dose activity change, negative = inhibition, most hits filed as inhibitors; 390,000 compounds, 0.093% hits; also: % is scaled to controls: 0 for no effect and ±100 for the full control effect; nearly all actives have a fitted effect of over 65% in size
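IDH1-R132H (0.5 ug/mL) preincubated 30 min with compound, then NADPH (0.016 mM) and alpha-KG (2 mM) added; 80 min at RT, pH 7.5. Remaining NADPH coupled via diaphorase/resazurin to fluorescence (540/590 nm); concentration-response curves normalized to no-enzyme control.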
12-LOX inh – blocks human arachidonate 12S-lipoxygenase; P18054; purified 12hLO, xylenol orange hydroperoxide absorbance; Potency, µM (series often up to 108 µM), for inactives: at the highest dose activity change, negative = inhibition, hits mostly inhibitors; 580,000 compounds, 1.1% hits; AID 1671190; also: % is scaled to controls: 0 for no effect and ±100 for the full control effect
Target sequence (P18054 whole entry, looked up): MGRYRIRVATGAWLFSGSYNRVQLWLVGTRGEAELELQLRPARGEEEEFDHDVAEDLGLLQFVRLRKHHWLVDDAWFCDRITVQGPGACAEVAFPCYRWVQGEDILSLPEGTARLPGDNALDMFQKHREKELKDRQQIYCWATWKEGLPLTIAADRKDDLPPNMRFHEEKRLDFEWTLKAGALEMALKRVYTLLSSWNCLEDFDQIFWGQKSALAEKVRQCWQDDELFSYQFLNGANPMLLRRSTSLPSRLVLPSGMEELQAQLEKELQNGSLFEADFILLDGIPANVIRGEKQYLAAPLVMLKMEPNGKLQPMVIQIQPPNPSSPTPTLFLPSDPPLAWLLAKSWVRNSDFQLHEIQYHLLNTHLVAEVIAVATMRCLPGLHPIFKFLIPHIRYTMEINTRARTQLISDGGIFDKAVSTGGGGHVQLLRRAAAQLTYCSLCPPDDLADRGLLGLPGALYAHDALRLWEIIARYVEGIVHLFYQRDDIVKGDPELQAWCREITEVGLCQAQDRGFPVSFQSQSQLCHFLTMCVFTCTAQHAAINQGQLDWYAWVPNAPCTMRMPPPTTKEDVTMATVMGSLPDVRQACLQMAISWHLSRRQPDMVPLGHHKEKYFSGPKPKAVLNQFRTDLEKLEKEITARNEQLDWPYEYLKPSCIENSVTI
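Hydroperoxide product was detected by ferrous iron/xylenol orange as the 573 to 405 nm absorbance ratio. Arachidonic acid at 40 uM (final) was turned over for 30 min at room temperature by 150 nM human 12hLO, pH 7.0 Hepes buffer, after 15 min compound preincubation.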
Anesthetic bind – candidate novel general anesthetic via apoferritin binding | Potency, µM (titrated, usually from 77.5 µM), for inactives: at the highest dose activity change, negative = displacement, usual class: inhibitors | 350,000 compounds, 0.074% hits | apoferritin/1-aminoanthracene competitive binding, fluorescence; also: % is scaled to controls: 0 for no effect and ±100 for the full control effect; nearly all actives have a fitted effect of over 20% in size
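Horse-spleen apoferritin (10 uM) was mixed with 50% saturated 1-aminoanthracene in PBS, exposed to compounds for 10 min at room temperature, and read for fluorescence (ex 380 nm, em 535 nm). Competitive displacement was fitted with a four-parameter Hill equation.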
GRP78 ERSR act – induces the endoplasmic reticulum stress response in human glioma cells; U87-MG GRP78 promoter luciferase reporter, 16 h; Potency, µM, for the others: top-dose activation, actives largely listed as activators; 420,000 compounds, 0.02% hits; AID 602332; also: series mostly up to about 76 µM; % of control where 0% means no effect; nearly all actives have a fitted effect of over 35% in size
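ERSR induction read as luciferase luminescence (Bright-Glo, 10 min at room temperature) in stably transfected human U87-MG glioma cells exposed to compounds for 16 h, using GRP78 as sensor.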
TrxR1 substrate – is turned over as a substrate by rat TrxR1; O89049; purified TrxR1 substrate turnover, NADPH consumption readout; Potency, µM (series often up to 114 µM), for the others: top-dose activity change, negative = substrate turnover; 390,000 compounds, 0.01% hits; AID 588456; also: % is scaled to controls: 0 for no effect and ±100 for the full control effect; nearly all actives have a fitted effect of over 50% in size
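Rat TrxR1, dispensed at 90 nM, was prereduced with 400 uM NADPH (final) for 5 min at ~22 deg C, then incubated with compound 15 min before 400 uM selenite. A first-read NADPH fluorescence drop versus no-compound background flagged substrates.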
Numbers without * were called inactive; i = inactive; ? = inconclusive; . = not tested or not shown; ! = not active in a repeat; [ ] = another dose, or the depositor's remark. Rows were chosen to be rich in hits. Some 1.7% of all compounds tested hit in one or more screens of this group. Calls follow the shape of the dose curve; as a rule, active = well fitted curve in the direction sought with a large enough effect; inconclusive = small, poorly fitted or top-dose-only effect, or another doubt; inactive = no such curve, though single readings can be large; an effect the other way counts as inactive or inconclusive. Potency is read from the fitted curve at half-maximal effect.

SMILES | rTrxR1 inhibitor | mIDH1 inhibitor | 12-LOX inh | Anesthetic bind | GRP78 ERSR act | TrxR1 substrate
CSc1ccccc1C(=O)Nc1ncn[nH]1 | 22% | 0% | 11µM* | -2% | -1% | 4%
Cc1ccc(C)c(S(=O)(=O)/N=C2\C=C(NS(=O)(=O)c3ccccc3)C(=O)c3ccccc32)c1 | -13% | 21% | ? | -12% | -1% | -10%
O=C(Nc1cc(N2CCOCC2)ncn1)c1ccccc1 | -12% | 0% | 0% | -6% | 35µM* | -5%
Cc1ccc(CCNC(=O)CS(=O)Cc2nc(-c3cccs3)oc2C)cc1 (centres undefined) | 14µM* | -3% | -25% | -10% | -5% | -2%
COc1ccc2oc(=O)c(C(=O)NC(C)(C)CC(C)(C)C)cc2c1 | . | . | 1% | . | . | .
O=C(O)c1ccc(N/N=C/c2ccc(-c3ccccc3)cc2)cc1 | 13%[11.4 µM] | 15% | ? | -1% | 2% | -4%[57.1 µM]
O=C1[C@H]2[C@@H](c3ccccc3)N[C@]3(CCCN(Cc4ccc(Br)cc4)C3=O)[C@H]2C(=O)N1Cc1ccccc1 | . | ? | -77% | . | 1% | .
CC(=O)Nc1cc(-c2nc3cc(C)ccc3o2)ccc1Cl | . | . | 4% | . | . | .
COc1ccc(-c2csc(NC(=O)C(CC(=O)O)N3CCOCC3)n2)cc1 (centres undefined) | 8% | -6% | -21% | -4% | 0% | 0%
N#Cc1c(N)sc2c1CCCCCC2 | 21%[57.1 µM] | 7% | 35µM* | ? | 6% | 3%[57.1 µM]
Cc1ccc(C(=O)CCS(=O)(=O)c2ccc(Br)cc2)cc1 | 0.5µM* | -2% | i | -10% | -18% | 14%
O=C(Nc1cccnc1)C1(F)C(F)(F)C(F)(F)C(F)(F)C(F)(F)C1(F)F | ? | 2% | ? | 13µM* | 2% | -10%[57.1 µM]
CCCCN=Cc1c(C)[nH]n(-c2ccccc2)c1=S | -3% | 0% | 22µM* | -13% | -1% | -1%
c1ccc(CNc2c(-c3cccc(SC4CCCCC4)c3)nc3ccccn23)cc1 | 55% | 0% | 14µM* | . | -4% | 58%
CN(C)CCN(C(=O)CCS(=O)(=O)c1ccccc1)c1nc2c(F)cccc2s1 | 25µM* | -17% | ? | -11% | -2% | -8%
NC(N)=NS(=O)(=O)c1ccc(NC(=S)NC(=O)c2ccccc2)cc1 | 50µM* | 1% | ? | -7% | 1% | -11%
CN(C)c1nc2c(c(=O)[nH]1)CCN(C(=O)C(c1ccccc1)C1CCCC1)C2 (centres undefined) | . | . | 50% | . | . | .
CCOC(=O)/C(C)=N/Nc1nc(-c2ccc(NC(C)=O)cc2)cs1 | 56µM* | 0% | 0% | -6% | -1% | -15%
Cc1ccc(-n2nc(-c3noc(C(=O)NCc4cccnc4)n3)c(=O)n(C)c2=O)cc1 | . | . | -51% | . | . | .
CC1CCC/C(=C(/C#N)c2nc(-c3ccccc3O)cs2)C1 (centres undefined) | . | . | 7% | . | . | .
O=C(NCCn1cccc1-c1nc(-c2ccc3c(c2)OCO3)no1)c1ccc(Cl)cc1 | . | . | 13µM* | . | . | .
CC[C@@H]1OC(=O)C[C@H](O)[C@@H](C)[C@@H](O[C@H]2O[C@@H](C)[C@H](O[C@@H]3C[C@](C)(O)[C@H](O)[C@@H](C)O3)[C@@H](N(C)C)[C@@H]2O)[C@@H](C=O)C[C@@H](C)C(=O)/C=C/C(C)=C[C@@H]1CO[C@H]1O[C@@H](C)[C@H](O)[C@H](OC)[C@@H]1OC | . | . | . | . | -4% | .
COc1ccc(NC(=O)Cn2ncc(Cl)c(Cl)c2=O)cc1S(=O)(=O)N1CCOCC1 | 28µM* | 6% | -26% | -6% | -15% | -3%
COc1ccc(CCNC(=O)CS(=O)Cc2nc(-c3ccccc3Cl)oc2C)cc1OC (centres undefined) | 27% | 5% | 6% | -10% | -1% | 7%
Cc1ccccc1CS(=O)(=O)c1ncc(Cl)c(C(=O)Nc2ccc(F)cc2)n1 | 0% | -4% | ? | -6% | -15% | -3%
SMILES | rTrxR1 inhibitor | mIDH1 inhibitor | 12-LOX inh | Anesthetic bind | GRP78 ERSR act | TrxR1 substrate
O=C(O)CC(C(=O)O)N1C(=O)/C(=C/c2ccc(-c3nc4ccccc4s3)o2)SC1=S (centres undefined) | ? | 0% | 16µM* | 3% | -3% | -30%
Cc1ccsc1C(=O)NC(C)c1ccc(F)c(F)c1 (centres undefined) | . | . | 1% | . | . | .
Cc1cc[n+](CC(=O)c2ccccc2)c2ccccc12 | 12%[57.1 µM] | 0% | 7% | -19% | -3% | 9%[57.1 µM]
C=CCn1c(=O)c2c(nc(-n3nc(C)c(C)c3C)n2CC(=C)C)n(C)c1=O | . | . | -21% | . | . | .
O=C(NCCc1ccc(Cl)cc1)c1ccccn1 | . | . | 32µM* | . | . | .
COc1ccc(C)cc1NC(=O)c1noc2c1CSc1ccccc1-2 | 14% | -7% | -19% | -12% | -3% | 8%
COc1ccccc1NS(=O)(=O)c1cc(NC(=O)c2n[nH]c3ccccc23)ccc1C | . | . | -15% | . | . | .
S=C(NCc1ccc2[nH]c3c(c2c1)CCCC3)Nc1ccccc1 | 12%[57.1 µM] | 1% | 40µM* | -12% | 0% | 1%[57.1 µM]
CCOc1cc(OCC)cc(C(=O)NCCN2CCC(n3c(=O)[nH]c4ccccc43)CC2)c1 | . | . | -28% | . | . | .
Cc1ccc(SCCN2CCN(C)CC2)cc1 | 23% | -10% | 40µM* | -8% | -1% | 1%
CC1(C)Nc2ccc(O)cc2-c2c1ssc2=S | -19% | 4% | 45µM* | 4% | -10% | 5%
NC1CCc2nn(CC(=O)NCc3ccc4c(c3)OCO4)c(=O)n2CC1 (centres undefined) | . | . | 50µM* | . | . | .
Brc1ccccc1-c1nn2c(Cn3cnc4ccccc43)nnc2s1 | . | . | 11µM* | . | . | .
C/C(=N/Nc1ccc(Cl)cc1)c1ccc(Br)s1 | . | . | 11µM* | . | . | .
COC(C/C=C\C(=O)[C@H](C)OCc1ccccc1)OC | 45µM* | -2%[38.3 µM] | -27% | . | -1% | -3%
c1coc(-c2nc(-c3ccco3)c(-c3ccco3)nc2-c2ccco2)c1 | 2.8µM* | 0% | ? | -14% | -7% | 9%[57.1 µM]
Cc1[nH]c(=S)sc1Cc1ccc(Cl)c(Cl)c1 | . | . | 32µM* | ? | . | .
CCS(=O)(=O)Nc1ccc(C)n(CC(=O)N2CCN(c3ccccc3)CC2)c1=O | . | . | -18% | . | . | .
NC(=O)c1c(/N=C/c2cccs2)sc2c1CCCC2 | 40µM* | 0% | -31% | 1% | 3% | -2%
CNC(=O)N1CCC(C2CCN(C(=O)CC3CCCCC3)C2)CC1 (centres undefined) | . | . | 32% | . | . | .
CC(=O)NC(C)c1cc(Cl)c2cccnc2c1O (centres undefined) | 13% | . | -15% | . | -1% | -2%
CC(=Nc1ccc(Cl)cc1N)c1c(O)cc(C)oc1=O | . | . | 35µM* | . | . | .
O=[S+]([O-])(c1cccc(C(F)(F)F)c1)N1CCn2c(nnc2C2CCCNC2)C1 (centres undefined) | . | . | 65% | . | . | .
